In PubChem BioAssay (NCI):
Where “and” joins values, the source holds several entries; their conditions need not be identical. Equal entries are not always repeated. The panel holds about 79,000 compounds, 15% with a hit somewhere; the sample as a whole holds those more often. Some structures have more than one record in an assay (separate samples or runs), and their calls can disagree. Calls of active or inactive are those of the source. Rule as the data show it: active = growth inhibition above about 70%; inactive = the rest.

Columns and labels:
[1] = NCI Yeast Anticancer Drug Screen. Data for the rad52 strain (AID 147);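 also: 0% = growth of vehicle-treated control cultures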; conditions: S. cerevisiae rad52 mutant growth inhibition, stronger effect = higher value
Procedure, shortened: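 Screen used a yeast mutant impaired in DNA repair. After compound exposure, growth was measured. Values reflect inhibition compared with vehicle-treated cells.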

[2] = NCI Yeast Anticancer Drug Screen. Data for the wt1 strain (AID 149);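 also: 0% = growth of vehicle-treated wt1 cultures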; conditions: S. cerevisiae wt1 strain (SPY 50644) growth inhibition, stronger effect = higher value
Procedure, shortened: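 Readout: yeast growth inhibition, normalised to vehicle controls, in the wt1 strain exposed to test compounds.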

[3] = NCI Yeast Anticancer Drug Screen. Data for the rad50EPP+ strain (AID 151);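 also: 0% = growth of vehicle-treated control cultures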; conditions: S. cerevisiae rad50 mutant strain, stronger effect = higher value
Procedure, shortened: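 Exposing the rad50EPP+ strain to each compound, growth was compared with vehicle-only cultures to give inhibition.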

[4] = NCI Yeast Anticancer Drug Screen. Data for the mgt1 strain (AID 153); conditions: S. cerevisiae mgt1 mutant growth inhibition, stronger effect = higher value
Procedure, shortened: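 Genetically defined yeast (mgt1) treated with compound; inhibition of growth expressed against vehicle-treated controls.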

[5] = NCI Yeast Anticancer Drug Screen. Data for the rad50 strain (AID 155);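 also: 0% = growth of vehicle-only cultures of the same strain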; conditions: S. cerevisiae rad50 strain growth inhibition, stronger effect = higher value
Procedure, shortened: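 Compounds were tested on a yeast strain with an engineered DNA damage repair alteration; the reported value is growth inhibition normalised to vehicle treatment.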

[6] = NCI Yeast Anticancer Drug Screen. Data for the mec2-1 strain (AID 157); conditions: S. cerevisiae mec2-1 strain, stronger effect = higher value
Procedure, shortened: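 Readout is yeast growth inhibition, normalised to vehicle-treated controls, in the mec2-1 strain exposed to compound.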

[7] = NCI Yeast Anticancer Drug Screen. Data for the rad14 strain (AID 159);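 also: 0% = growth of vehicle-treated control cultures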; conditions: S. cerevisiae rad14 strain growth inhibition, stronger effect = higher value
Procedure, shortened: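 Compound-treated yeast with a defined DNA-repair lesion; growth inhibition normalised to vehicle-treated cultures.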

[8] = NCI Yeast Anticancer Drug Screen. Data for the sgs1 mgt1 strain (AID 161);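 also: 0% = growth of cultures given vehicle only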; conditions: S. cerevisiae sgs1 mgt1 strain, stronger effect = higher value
Procedure, shortened: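 Yeast cells carrying a defined DNA-repair defect were exposed to test compounds. Growth inhibition was measured relative to vehicle-treated controls.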

[9] = NCI Yeast Anticancer Drug Screen. Data for the CLN2oe strain (AID 163);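 also: 0% = growth of vehicle-only control cultures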; conditions: S. cerevisiae CLN2oe strain, stronger effect = higher value
Procedure, shortened: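 Values reflect how much compound exposure reduced yeast growth, referenced to vehicle-exposed cells. Assay organism is a strain with a defined genetic change affecting cell-cycle control.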

[10] = NCI Yeast Anticancer Drug Screen. Data for the cln2 rad14 strain (AID 165);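 also: 0% = growth equal to vehicle treated cultures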; conditions: S. cerevisiae cln2 rad14 strain, stronger effect = higher value
Procedure, shortened: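 Relative to vehicle controls, growth inhibition of compound-treated cln2 rad14 yeast was recorded.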

[11] = NCI Yeast Anticancer Drug Screen. Data for the bub3 strain (AID 167); conditions: S. cerevisiae bub3 mutant strain, stronger effect = higher value
Procedure, shortened: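 Growth of a checkpoint-deficient yeast mutant is measured after compound exposure. Values represent inhibition relative to vehicle.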

[12] = NCI Yeast Anticancer Drug Screen. Data for the wt2 strain (AID 169);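 also: 0% = growth of vehicle-treated yeast cultures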; conditions: S. cerevisiae wt2 strain growth inhibition, stronger effect = higher value
Procedure, shortened: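 Values express reduction in yeast growth under compound treatment, referenced to vehicle-treated cells.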

[13] = NCI Yeast Anticancer Drug Screen. Data for the mlh1 strain (AID 171);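 also: 0% = growth of vehicle-treated control cultures of the same strain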; conditions: S. cerevisiae mlh1 strain growth inhibition, stronger effect = higher value
Procedure, shortened: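 Steps: expose the defined-mutant yeast strain to compound; expose a parallel culture to vehicle; measure growth; express compound effect as inhibition relative to the vehicle culture.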

[14] = NCI Yeast Anticancer Drug Screen. Data for the sgs1 strain (AID 173);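 also: 0% = growth of vehicle-only control cultures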; conditions: S. cerevisiae sgs1 mutant, stronger effect = higher value
Procedure, shortened: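 Treat defined-mutant yeast with compound; measure growth; calculate inhibition relative to vehicle-treated cells.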

[15] = NCI Yeast Anticancer Drug Screen. Data for the mlh1 rad18 strain (AID 175); conditions: S. cerevisiae mlh1 rad18 strain growth inhibition, stronger effect = higher value
Procedure, shortened: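 Test agents were incubated with a yeast strain of defined genotype (DNA damage repair defect). Inhibition of growth was derived by comparison with vehicle-exposed cultures.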

[16] = NCI Yeast Anticancer Drug Screen. Data for the rad18 strain (AID 177); conditions: S. cerevisiae rad18 mutant growth inhibition, stronger effect = higher value
Procedure, shortened: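 A genetically defined yeast mutant impaired in DNA damage repair was treated with test compounds, then its growth was measured against cultures receiving vehicle alone.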

[17] = at 5.0 µM (retest, dose inferred, filed as 0.5)
[18] = at 50.0 µM (retest, dose inferred, filed as 5.0)

Measured: growth inhibition

O=[N+]([O-])c1cc[n+]([O-])cc1
26.8% (inactive) and 87.5% (active): [15]; at 50.0 µM
26.7% (inactive) and 86.5% (active): [8]; at 50.0 µM
inactive: [1]; at 1.2 µM -3% | [1]; at 3.7 µM 2% | [1]; at 11.0 µM 4% | [1]; at 33.0 µM 32% | [2]; at 1.2 µM -6% | [2]; at 3.7 µM -6% | [2]; at 11.0 µM -10% | [2]; at 33.0 µM -14% | [3]; at 1.2 µM 1% | [3]; at 3.7 µM 11% | [3]; at 11.0 µM 12% | [3]; at 33.0 µM 48% | [4]; at 1.2 µM -1% | [4]; at 3.7 µM -4% | [4]; at 11.0 µM -3% | [4]; at 33.0 µM -16% | [5]; at 1.2 µM -6% | [5]; at 3.7 µM -6% | [5]; [17] -158% and 4% | [5]; at 11.0 µM -1% | [5]; at 33.0 µM 58% | [5]; [18] 66% and 60% | [6]; at 1.2 µM 4% | [6]; at 3.7 µM -2% | [6]; [17] -52% and 2% | [6]; at 11.0 µM 0% | [6]; at 33.0 µM -2% | [6]; [18] -19% and 38% | [6]; at 50.0 µM 52% and 57.5% | [7]; at 1.2 µM -2% | [7]; at 3.7 µM 1% | [7]; at 11.0 µM -1% | [7]; at 33.0 µM 19% | [8]; [17] -62% and -8% | [8]; [18] 40% and 54% | [9]; at 1.2 µM -3% | [9]; at 3.7 µM -4% | [9]; at 11.0 µM -2% | [9]; at 33.0 µM 5% | [10]; [17] -61% and -3% | [10]; [18] -19% and 19% | [10]; at 50.0 µM 50.1% and 7.4% | [11]; at 1.2 µM -12% | [11]; at 3.7 µM -8% | [11]; [17] -68% and 5% | [11]; at 11.0 µM 2% | [11]; at 33.0 µM 22% | [11]; [18] 13% and 33% | [11]; at 50.0 µM 9.95% and 68% | [12]; at 1.2 µM -3% | [12]; at 3.7 µM -2% | [12]; at 11.0 µM -3% | [12]; at 33.0 µM -11% | [13]; at 1.2 µM 3% | [13]; at 3.7 µM -6% | [13]; at 11.0 µM -3% | [13]; at 33.0 µM -3% | [14]; at 1.2 µM -2% | [14]; at 3.7 µM -3% | [14]; at 11.0 µM -8% | [14]; at 33.0 µM 33% | [15]; [17] -136% and 0% | [15]; [18] 33% and 53% | [16]; at 1.2 µM -2% | [16]; at 3.7 µM 0% | [16]; at 11.0 µM 3% | [16]; at 33.0 µM 16%
active: [1]; at 100.0 µM 98% | [2]; at 100.0 µM 99% | [3]; at 100.0 µM 98% | [4]; at 100.0 µM 99% | [5]; at 100.0 µM 99% | [6]; at 100.0 µM 99% | [7]; at 100.0 µM 99% | [9]; at 100.0 µM 98% | [11]; at 100.0 µM 99% | [12]; at 100.0 µM 99% | [13]; at 100.0 µM 99% | [14]; at 100.0 µM 99% | [16]; at 100.0 µM 98%
46.1% (inactive) and 83.2% (active): [5]; at 50.0 µM

CC(=O)OC1CCC2(C)C(=CC(C3C=C4CC(OC(C)=O)CCC4(C)C4=C3C3CC5OC6(CCC(C)CO6)C(C)C5C3(C)CC4)C3=C2CCC2(C)C3CC3OC4(CCC(C)CO4)C(C)C32)C1 (stereo not drawn)
active: [1]; at 100.0 µM 88% | [3]; at 100.0 µM 76% | [4]; at 100.0 µM 83% | [5]; at 50.0 µM 91.3%
inactive: [1]; at 1.2 µM 0% | [1]; at 3.7 µM 3% | [1]; at 11.0 µM 7% | [1]; at 33.0 µM 20% | [2]; at 1.2 µM 1% | [2]; at 3.7 µM -1% | [2]; at 11.0 µM 0% | [2]; at 33.0 µM 9% | [2]; at 100.0 µM 11% | [3]; at 1.2 µM 1% | [3]; at 3.7 µM 2% | [3]; at 11.0 µM 25% | [3]; at 33.0 µM 65% | [4]; at 1.2 µM 1% | [4]; at 3.7 µM -3% | [4]; at 11.0 µM -2% | [4]; at 33.0 µM 24% | [5]; at 1.2 µM 0% | [5]; at 3.7 µM 1% | [5]; [17] -7% | [5]; at 11.0 µM 2% | [5]; at 33.0 µM 6% | [5]; [18] 45% | [5]; at 100.0 µM 64% | [6]; at 1.2 µM -2% | [6]; at 3.7 µM 0%
